# ChEMBL document CHEMBL1961873, “Compounds: GSK PKIS; Assays: Nanosyn kinase panel” (2012)
# Assays:
# [1] = test system: Proto-oncogene tyrosine-protein kinase receptor Ret (Homo sapiens), P07949 [Y791F]; details: at 1 µM
# [2] = target: Macrophage-stimulating protein receptor (Homo sapiens) (UniProt Q04912); details: at 0.1 µM
# [3] = target: Macrophage-stimulating protein receptor (Homo sapiens) (UniProt Q04912); details: at 1 µM
# [4] = target: Proto-oncogene tyrosine-protein kinase ROS (Homo sapiens) (UniProt P08922); details: at 0.1 µM
# [5] = target: Proto-oncogene tyrosine-protein kinase ROS (Homo sapiens) (UniProt P08922); details: at 1 µM
# [6] = target: Proto-oncogene tyrosine-protein kinase Src (Homo sapiens) (UniProt P12931); details: at 0.1 µM
# [7] = target: Proto-oncogene tyrosine-protein kinase Src (Homo sapiens) (UniProt P12931); details: at 1 µM
# [8] = target: Tyrosine-protein kinase Srms (Homo sapiens) (UniProt Q9H3Y6); details: at 0.1 µM
# Sequence of Tyrosine-protein kinase Srms (Homo sapiens) (Q9H3Y6 whole entry): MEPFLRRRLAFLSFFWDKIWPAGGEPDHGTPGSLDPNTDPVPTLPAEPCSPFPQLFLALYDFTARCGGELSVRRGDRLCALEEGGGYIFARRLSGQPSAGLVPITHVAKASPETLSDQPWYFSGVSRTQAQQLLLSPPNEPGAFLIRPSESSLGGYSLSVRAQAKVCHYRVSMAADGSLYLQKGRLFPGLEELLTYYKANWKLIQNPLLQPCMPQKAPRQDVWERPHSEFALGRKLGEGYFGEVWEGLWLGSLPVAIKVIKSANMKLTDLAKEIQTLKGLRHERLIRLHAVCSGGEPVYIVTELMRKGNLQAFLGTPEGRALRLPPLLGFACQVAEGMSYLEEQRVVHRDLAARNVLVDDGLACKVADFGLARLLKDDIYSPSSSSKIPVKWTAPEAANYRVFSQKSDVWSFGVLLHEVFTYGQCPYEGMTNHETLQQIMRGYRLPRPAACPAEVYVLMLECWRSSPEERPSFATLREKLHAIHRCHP
# [9] = target: Tyrosine-protein kinase Srms (Homo sapiens) (UniProt Q9H3Y6); details: at 1 µM
# [10] = target: Tyrosine-protein kinase SYK (Homo sapiens) (UniProt P43405); details: at 0.1 µM
# [11] = target: Tyrosine-protein kinase SYK (Homo sapiens) (UniProt P43405); details: at 1 µM
# [12] = target: T1, Tyrosine-protein kinase Tec (Homo sapiens) (UniProt P42680); details: at 0.1 µM
# T1 sequence (whole entry): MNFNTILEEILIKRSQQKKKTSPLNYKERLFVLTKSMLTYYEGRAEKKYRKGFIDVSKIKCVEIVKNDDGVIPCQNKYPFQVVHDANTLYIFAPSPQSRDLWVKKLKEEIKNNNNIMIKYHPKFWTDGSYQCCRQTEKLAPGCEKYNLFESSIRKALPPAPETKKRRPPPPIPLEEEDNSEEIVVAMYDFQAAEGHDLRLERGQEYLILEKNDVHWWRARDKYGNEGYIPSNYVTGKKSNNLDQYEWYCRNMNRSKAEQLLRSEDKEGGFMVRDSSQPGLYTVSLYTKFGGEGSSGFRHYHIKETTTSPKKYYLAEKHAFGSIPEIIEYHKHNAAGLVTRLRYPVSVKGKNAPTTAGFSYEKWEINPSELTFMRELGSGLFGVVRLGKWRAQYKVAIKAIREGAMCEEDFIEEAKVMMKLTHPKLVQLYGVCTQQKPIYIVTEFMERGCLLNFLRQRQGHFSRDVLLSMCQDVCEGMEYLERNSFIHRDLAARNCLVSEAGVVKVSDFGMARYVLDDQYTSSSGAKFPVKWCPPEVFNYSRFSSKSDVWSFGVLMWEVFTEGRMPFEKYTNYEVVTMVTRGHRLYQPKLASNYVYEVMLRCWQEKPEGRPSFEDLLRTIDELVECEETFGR
# [13] = target: T1, Tyrosine-protein kinase Tec (Homo sapiens); details: at 1 µM
# [14] = target: Angiopoietin-1 receptor (Homo sapiens) (UniProt Q02763); details: at 0.1 µM
# [15] = target: Angiopoietin-1 receptor (Homo sapiens) (UniProt Q02763); details: at 1 µM
# [16] = target: T2, Non-receptor tyrosine-protein kinase TNK1 (Homo sapiens) (UniProt Q13470); details: at 0.1 µM
# T2 sequence (whole entry): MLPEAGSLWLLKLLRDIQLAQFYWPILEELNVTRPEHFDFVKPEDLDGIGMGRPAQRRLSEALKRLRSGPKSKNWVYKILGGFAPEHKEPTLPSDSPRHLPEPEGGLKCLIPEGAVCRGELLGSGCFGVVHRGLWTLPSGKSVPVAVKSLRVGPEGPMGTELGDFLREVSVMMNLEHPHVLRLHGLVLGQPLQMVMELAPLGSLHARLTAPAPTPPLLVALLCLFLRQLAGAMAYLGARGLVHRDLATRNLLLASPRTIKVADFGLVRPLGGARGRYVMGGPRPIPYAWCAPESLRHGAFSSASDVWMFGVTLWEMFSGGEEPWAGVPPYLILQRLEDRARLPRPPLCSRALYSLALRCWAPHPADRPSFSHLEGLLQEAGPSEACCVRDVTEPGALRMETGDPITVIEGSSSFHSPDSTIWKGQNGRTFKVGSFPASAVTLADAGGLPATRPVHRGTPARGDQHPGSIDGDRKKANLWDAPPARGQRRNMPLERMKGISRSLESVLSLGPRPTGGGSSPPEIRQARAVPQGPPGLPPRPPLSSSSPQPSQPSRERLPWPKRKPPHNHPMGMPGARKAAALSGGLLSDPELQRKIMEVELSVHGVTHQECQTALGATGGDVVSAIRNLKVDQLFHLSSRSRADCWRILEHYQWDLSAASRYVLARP
# [17] = target: T2, Non-receptor tyrosine-protein kinase TNK1 (Homo sapiens); details: at 1 µM
# [18] = target: Activated CDC42 kinase 1 (Homo sapiens) (UniProt Q07912); details: at 0.1 µM
# Sequence of Activated CDC42 kinase 1 (Homo sapiens) (Q07912 whole entry, looked up): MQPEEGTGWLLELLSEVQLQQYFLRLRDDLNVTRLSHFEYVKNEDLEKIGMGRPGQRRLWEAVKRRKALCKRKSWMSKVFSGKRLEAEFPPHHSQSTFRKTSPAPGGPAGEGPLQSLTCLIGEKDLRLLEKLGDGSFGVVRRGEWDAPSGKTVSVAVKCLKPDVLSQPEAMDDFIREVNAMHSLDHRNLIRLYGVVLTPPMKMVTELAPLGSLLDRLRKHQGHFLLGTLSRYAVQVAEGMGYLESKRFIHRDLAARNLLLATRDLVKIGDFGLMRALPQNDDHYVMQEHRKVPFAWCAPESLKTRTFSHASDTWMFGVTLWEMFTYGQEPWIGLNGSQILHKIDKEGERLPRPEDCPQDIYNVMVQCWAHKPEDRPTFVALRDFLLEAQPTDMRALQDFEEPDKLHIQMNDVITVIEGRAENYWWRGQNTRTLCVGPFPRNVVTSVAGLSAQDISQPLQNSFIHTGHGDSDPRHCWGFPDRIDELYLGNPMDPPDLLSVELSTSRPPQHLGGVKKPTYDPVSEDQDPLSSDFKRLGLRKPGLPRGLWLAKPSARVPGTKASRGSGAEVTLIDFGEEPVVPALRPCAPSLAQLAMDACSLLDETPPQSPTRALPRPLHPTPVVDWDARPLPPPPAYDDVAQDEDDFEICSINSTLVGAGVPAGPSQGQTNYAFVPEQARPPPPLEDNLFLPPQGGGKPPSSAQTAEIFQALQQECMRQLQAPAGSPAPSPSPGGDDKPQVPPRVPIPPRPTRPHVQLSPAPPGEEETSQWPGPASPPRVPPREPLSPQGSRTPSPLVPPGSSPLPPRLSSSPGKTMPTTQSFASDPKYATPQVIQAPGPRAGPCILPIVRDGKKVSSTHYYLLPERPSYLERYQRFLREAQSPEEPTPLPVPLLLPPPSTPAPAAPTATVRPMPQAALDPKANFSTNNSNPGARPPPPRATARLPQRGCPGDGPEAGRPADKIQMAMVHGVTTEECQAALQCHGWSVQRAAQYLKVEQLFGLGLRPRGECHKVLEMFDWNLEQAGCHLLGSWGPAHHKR
# [19] = target: Activated CDC42 kinase 1 (Homo sapiens) (UniProt Q07912); details: at 1 µM
# [20] = target: High affinity nerve growth factor receptor (Homo sapiens) (UniProt P04629); details: at 0.1 µM;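 note: each value is a mean of replicate percent inhibition readings against TRKA kinase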
# Sequence of High affinity nerve growth factor receptor (Homo sapiens) (P04629 33-796 limits assumed): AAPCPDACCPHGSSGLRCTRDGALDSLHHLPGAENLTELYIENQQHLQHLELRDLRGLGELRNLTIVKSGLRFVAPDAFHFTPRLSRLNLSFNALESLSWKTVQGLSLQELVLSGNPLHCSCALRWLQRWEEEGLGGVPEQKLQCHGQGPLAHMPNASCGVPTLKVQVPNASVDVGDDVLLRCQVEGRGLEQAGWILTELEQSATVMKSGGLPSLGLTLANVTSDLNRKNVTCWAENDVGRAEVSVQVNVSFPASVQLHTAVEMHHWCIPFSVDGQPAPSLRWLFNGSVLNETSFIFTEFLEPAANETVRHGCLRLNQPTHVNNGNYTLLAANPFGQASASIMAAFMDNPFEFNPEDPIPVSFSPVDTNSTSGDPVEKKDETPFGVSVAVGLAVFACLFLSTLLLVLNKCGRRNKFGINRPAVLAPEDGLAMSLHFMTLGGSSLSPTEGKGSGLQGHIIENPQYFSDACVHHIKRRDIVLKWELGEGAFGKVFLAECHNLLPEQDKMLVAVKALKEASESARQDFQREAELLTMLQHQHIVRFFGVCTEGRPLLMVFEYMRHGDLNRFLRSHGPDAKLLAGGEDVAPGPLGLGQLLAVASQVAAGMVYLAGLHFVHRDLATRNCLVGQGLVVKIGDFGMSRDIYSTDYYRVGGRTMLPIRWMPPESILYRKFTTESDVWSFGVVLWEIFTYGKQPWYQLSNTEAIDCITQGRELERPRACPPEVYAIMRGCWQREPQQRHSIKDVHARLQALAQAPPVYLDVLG
# Sequence of Macrophage-stimulating protein receptor (Homo sapiens) (Q04912 25-304 limits assumed): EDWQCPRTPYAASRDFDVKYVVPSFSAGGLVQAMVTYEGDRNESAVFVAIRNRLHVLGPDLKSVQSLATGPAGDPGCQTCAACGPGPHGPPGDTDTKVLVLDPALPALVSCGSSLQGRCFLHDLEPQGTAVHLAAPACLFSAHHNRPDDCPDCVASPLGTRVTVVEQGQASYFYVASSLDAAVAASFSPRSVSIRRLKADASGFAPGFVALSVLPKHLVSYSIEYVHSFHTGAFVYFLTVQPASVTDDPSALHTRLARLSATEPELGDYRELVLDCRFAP
# Sequence of Macrophage-stimulating protein receptor (Homo sapiens) (Q04912 310-1400 limits assumed): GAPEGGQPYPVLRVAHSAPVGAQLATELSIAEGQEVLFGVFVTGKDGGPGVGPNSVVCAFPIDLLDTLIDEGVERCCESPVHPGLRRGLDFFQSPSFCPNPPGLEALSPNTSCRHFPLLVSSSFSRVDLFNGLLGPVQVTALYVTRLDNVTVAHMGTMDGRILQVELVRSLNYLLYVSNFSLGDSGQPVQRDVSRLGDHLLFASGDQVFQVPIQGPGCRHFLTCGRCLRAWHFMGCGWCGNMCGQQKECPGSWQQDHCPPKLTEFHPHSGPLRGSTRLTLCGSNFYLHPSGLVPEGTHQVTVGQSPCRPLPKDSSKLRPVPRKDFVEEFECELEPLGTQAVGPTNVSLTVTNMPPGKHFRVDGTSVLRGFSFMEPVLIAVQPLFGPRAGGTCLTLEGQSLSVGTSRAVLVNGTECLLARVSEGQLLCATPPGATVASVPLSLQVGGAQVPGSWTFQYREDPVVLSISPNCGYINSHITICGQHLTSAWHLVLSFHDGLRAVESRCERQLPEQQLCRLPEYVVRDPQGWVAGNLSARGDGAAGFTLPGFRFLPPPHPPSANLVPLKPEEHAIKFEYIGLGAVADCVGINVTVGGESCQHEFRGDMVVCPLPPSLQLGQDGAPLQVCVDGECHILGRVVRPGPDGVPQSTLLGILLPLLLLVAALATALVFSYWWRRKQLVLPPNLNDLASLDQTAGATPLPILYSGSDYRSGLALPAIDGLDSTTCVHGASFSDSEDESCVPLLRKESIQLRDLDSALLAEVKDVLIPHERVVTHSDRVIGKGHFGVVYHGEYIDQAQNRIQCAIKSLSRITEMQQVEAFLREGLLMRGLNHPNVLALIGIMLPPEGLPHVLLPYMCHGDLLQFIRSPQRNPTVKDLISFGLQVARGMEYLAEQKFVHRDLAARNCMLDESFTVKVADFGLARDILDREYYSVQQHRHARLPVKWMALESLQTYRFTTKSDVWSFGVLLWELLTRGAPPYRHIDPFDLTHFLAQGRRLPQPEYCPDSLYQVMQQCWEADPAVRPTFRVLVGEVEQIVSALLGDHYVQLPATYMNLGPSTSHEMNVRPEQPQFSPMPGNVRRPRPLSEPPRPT
# Sequence of Proto-oncogene tyrosine-protein kinase receptor Ret (Homo sapiens), P07949 [Y791F] (P07949 whole entry Y791F): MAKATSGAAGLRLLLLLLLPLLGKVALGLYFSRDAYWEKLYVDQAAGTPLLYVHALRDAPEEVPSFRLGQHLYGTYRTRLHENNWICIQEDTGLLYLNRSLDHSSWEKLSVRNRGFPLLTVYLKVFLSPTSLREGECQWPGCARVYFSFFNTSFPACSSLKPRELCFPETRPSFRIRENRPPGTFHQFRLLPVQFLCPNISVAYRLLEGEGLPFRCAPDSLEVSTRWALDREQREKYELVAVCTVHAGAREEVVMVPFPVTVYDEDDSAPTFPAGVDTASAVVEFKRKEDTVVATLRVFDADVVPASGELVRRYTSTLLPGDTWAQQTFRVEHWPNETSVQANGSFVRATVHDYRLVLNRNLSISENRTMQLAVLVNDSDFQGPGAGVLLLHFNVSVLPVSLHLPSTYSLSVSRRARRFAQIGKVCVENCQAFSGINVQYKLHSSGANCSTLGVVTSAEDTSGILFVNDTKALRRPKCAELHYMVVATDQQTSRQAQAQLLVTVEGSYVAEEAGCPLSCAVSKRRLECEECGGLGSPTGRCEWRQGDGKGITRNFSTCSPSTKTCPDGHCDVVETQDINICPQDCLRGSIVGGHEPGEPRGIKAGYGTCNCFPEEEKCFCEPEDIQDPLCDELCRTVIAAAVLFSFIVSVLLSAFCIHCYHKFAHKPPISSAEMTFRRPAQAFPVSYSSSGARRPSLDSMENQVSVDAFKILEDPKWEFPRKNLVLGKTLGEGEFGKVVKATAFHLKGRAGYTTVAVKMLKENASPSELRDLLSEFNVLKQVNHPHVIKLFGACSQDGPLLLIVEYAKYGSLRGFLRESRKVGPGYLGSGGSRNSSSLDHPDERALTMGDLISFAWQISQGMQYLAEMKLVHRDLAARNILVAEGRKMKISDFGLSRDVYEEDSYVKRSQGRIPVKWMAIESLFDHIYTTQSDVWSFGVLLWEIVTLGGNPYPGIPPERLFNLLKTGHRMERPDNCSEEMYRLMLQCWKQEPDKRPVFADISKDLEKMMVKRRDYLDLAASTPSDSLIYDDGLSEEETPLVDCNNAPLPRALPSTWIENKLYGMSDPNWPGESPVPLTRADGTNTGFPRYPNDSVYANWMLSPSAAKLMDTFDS
SMILES,inhibition [1],inhibition [2],inhibition [3],inhibition [4],inhibition [5],inhibition [6],inhibition [7],inhibition [8],inhibition [9],inhibition [10],inhibition [11],inhibition [12],inhibition [13],inhibition [14],inhibition [15],inhibition [16],inhibition [17],inhibition [18],inhibition [19],inhibition [20]
Fc1ccc(-c2ncn(C3CCNCC3)c2-c2ccnc(Oc3ccc4c(c3)OCO4)n2)cc1,12.8%,3.59%,4.19%,4.93%,8.59%,7.77%,8.43%,-2.94%,-4.12%,-0.62%,-5.42%,2.04%,5.37%,7.45%,12.3%,3.93%,7.31%,1.16%,1.77%,1.21%
NC(=O)c1ccc(Oc2nccc(-c3c(-c4ccc(F)cc4)ncn3C3CCNCC3)n2)cc1,3.63%,4.31%,6.11%,9.43%,7.5%,13%,13.6%,-3.65%,-3.42%,-0.16%,2.71%,8.39%,6.14%,5.16%,6.4%,4.4%,4.01%,0.55%,1.67%,2.53%
Fc1ccc(-c2ncn(CCCN3CCOCC3)c2-c2ccncc2)cc1,7.08%,-2.7%,0.97%,2.12%,4.63%,3.31%,1.01%,-3.46%,-3.16%,2.97%,-1.02%,-0.04%,2.36%,1.37%,1.99%,0.29%,-6.97%,-0.82%,-1.72%,-2.6%
CCC(=O)Nc1ccc(C)c(-c2ccc(C(=O)NCC3CC3)cc2)c1,6.48%,9.18%,7.8%,,3.11%,6.28%,6.57%,-0.92%,-1.83%,3.61%,0.67%,3.13%,2.28%,4.73%,6.22%,-0.12%,6.35%,0.66%,1.34%,2%
NS(=O)(=O)c1ccc(N/N=C2\C(=O)Nc3ccc(-c4cnco4)cc32)cc1,31.9%,7.46%,4.84%,6.83%,9.22%,3.76%,20.5%,0.38%,0.29%,0.72%,-1.05%,-1.76%,4.09%,3.92%,4.65%,9.41%,44.4%,-0.82%,0.92%,4.49%
CCc1cccc(CC)c1/C=C/c1cncc(C(=O)NC)c1,2.43%,-0.25%,6%,2.24%,4.93%,2.97%,10.2%,0.35%,-0.17%,-3.77%,-0.49%,4.18%,7.25%,1.3%,3.17%,5.96%,10.2%,1.3%,2.37%,1.94%
